Sampled rows, rich in hits. Any-hit rate of the full collection: about 1.8%.
iPSC survival up = hiPSC single-cell survival enhancement | ATPlite luminescence; 100% = ROCK inhibitor wells, 0% = DMSO | survival enhancement, % at 20 µM | 360,000 compounds, 0.044% hits | AID 602274; in the data active = survival enhancement above about 18%;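 also: cells exposed to compounds for 16 hours before the ATP read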
ARNT TACC3 PPI = ARNT/TACC3 interaction disruption; Q9Y6A5; AlphaScreen His-ARNT PAS-B/GST-TACC3 binding, luminescence; TACC3 fragment carries E629A point mutation; inhibition, % at 9.99 µM; 390,000 compounds, 0.66% hits; AID 623870;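 active = mean inhibition of replicates at least 50% and at least half of replicates each reaching 50%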
NRP1-CendR mod = NRP-1/CendR interaction modulation. FAM-RPARPAR peptide binding to NRP-1, fluorescence polarization. 360,000 compounds, 0.85% hits. inhibition, % at 25 µM;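 active = inhibition or corrected inhibition above about 18%, plus a signal ratio from 0.5 to 1.5, limit read from the data, passing the limit was not always enough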
Target sequence (O14786 whole entry, looked up): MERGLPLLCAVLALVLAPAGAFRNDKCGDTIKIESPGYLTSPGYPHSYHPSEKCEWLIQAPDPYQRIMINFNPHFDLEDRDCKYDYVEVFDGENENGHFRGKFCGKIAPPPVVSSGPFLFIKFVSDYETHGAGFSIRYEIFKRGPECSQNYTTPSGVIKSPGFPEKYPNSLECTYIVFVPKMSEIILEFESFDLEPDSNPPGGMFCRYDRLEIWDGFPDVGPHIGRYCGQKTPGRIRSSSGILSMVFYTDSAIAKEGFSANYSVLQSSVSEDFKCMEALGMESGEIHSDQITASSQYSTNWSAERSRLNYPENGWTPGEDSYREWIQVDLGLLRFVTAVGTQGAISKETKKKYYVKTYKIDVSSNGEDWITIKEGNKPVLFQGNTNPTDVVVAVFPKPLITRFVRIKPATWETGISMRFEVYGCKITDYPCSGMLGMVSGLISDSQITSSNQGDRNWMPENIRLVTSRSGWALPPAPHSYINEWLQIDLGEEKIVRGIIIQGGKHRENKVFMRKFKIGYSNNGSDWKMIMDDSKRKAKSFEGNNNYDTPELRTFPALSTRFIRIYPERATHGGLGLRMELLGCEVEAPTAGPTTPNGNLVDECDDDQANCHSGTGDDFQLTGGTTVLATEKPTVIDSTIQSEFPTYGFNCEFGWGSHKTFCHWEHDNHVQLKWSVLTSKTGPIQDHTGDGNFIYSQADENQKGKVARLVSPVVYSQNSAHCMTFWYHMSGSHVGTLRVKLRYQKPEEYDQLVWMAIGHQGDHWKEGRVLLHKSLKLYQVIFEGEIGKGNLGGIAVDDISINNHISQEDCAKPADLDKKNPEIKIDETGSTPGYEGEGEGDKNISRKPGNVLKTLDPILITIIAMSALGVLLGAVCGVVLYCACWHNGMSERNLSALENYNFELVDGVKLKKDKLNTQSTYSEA
ABCB6 inh MLPCN = inhibitors of human ABC transporter ABCB6 | 360,000 compounds, 0.19% hits | AID 602162 | K562-ABCB6 porphyrin accumulation, flow cytometry, 1 h; stronger effect = lower value | fluorescence ratio to DMSO, % at 10 µM | Q9NP58;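 active = fluorescence ratio to DMSO below 75%, the collection mean minus 3 SD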;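 also: signal is porphyrin accumulated inside mitochondria; lower ratio means ABCB6 inhibition with less porphyrin fluorescence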
GSIS activator = GLuc luminescence reporter in INS-1E cells, primary screen for activators of glucose-dependent secretion of insulin | INS-1E GLuc reporter insulin secretion, 2-3 h | activation, % at 16.6 µM | 370,000 compounds, 0.61% hits | AID 743287;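 active = lowest replicate activation of at least 40%, so every replicate reaches that level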
Each line names hits and unclear results; the compound was inactive in the other large screens.

CCn1cc(C(=O)O)c(=O)c2cc(F)c(N3CCN(C(=S)NC(=O)c4cccc(C)c4)CC3)cc21	GSIS activator 43.6
COCc1ccc(CN2CCc3c([nH]c4ccccc34)C2C(C)(C)C)o1 (centres undefined)	ARNT TACC3 PPI 45.1
CN(C)/C=C1\NC(=S)N(c2ccccc2)C1=O	NRP1-CendR mod 24.7
CC(=O)N(C)C[C@H]1Oc2cc(C#Cc3ccc(F)cc3)ccc2S(=O)(=O)N([C@@H](C)CO)C[C@H]1C	none (no result: iPSC survival up, NRP1-CendR mod, ABCB6 inh MLPCN)
Cc1cc(NC(=O)CSc2nc3ccccc3c(=O)n2Cc2ccccc2)no1	none (no result: GSIS activator)
Cc1nc(Cc2ccccc2)sc1CC#N	GSIS activator 42 (no result: ARNT TACC3 PPI)
CCOC(=O)Nc1cc2c(c(N)n1)N=C(c1ccccc1)CN2	ARNT TACC3 PPI 8.7
COc1ccc(C(=O)N2c3ccccc3C(=O)OC2c2ccc3c(c2)OCO3)cc1 (centres undefined)	NRP1-CendR mod 21 (no result: GSIS activator)
C=CC[C@H]1C=C[C@@H](C(C(=O)OC)C(=O)OC)CN1C(C)=O	ARNT TACC3 PPI 57
COC(=O)C[C@@H]1CC[C@H]2[C@@H](COc3ccc(NC(=O)c4ccc(OC)cc4)cc3C(=O)N2C)O1	none (no result: iPSC survival up, NRP1-CendR mod, ABCB6 inh MLPCN)
COc1ccc2c(c1)C(=NNC(=O)c1ccccn1)c1cc(OC)ccc1-2	GSIS activator 146.4
[O-]/[N+](=C\c1ccc(F)cc1)c1ccccc1	GSIS activator 58
COc1ccc(S(=O)(=O)Nc2ccc3c(c2)C(=O)N([C@@H](C)CO)C[C@@H](C)[C@H](CN(C)Cc2ccc4c(c2)OCO4)OCCCC[C@@H](C)O3)cc1	none (no result: iPSC survival up, NRP1-CendR mod, ABCB6 inh MLPCN)
O=C(Nc1nnc(C2=COCCO2)o1)C1CCCCC1	ARNT TACC3 PPI 49.9
CCOC(=O)c1ccc(NC(=S)NCCCn2ccnc2)cc1	ARNT TACC3 PPI 35
COc1ccccc1NC(=O)C/C(C)=N/NC(=O)c1ccccn1	none
O=C1C[C@H](c2ccccc2)C(=O)N[C@@H](c2ccccc2)C/C=C\C[C@@H](c2ccccc2)N1	none (no result: iPSC survival up, ARNT TACC3 PPI, NRP1-CendR mod, ABCB6 inh MLPCN)
Cc1cc(C)c[n+](-c2[nH]c(=O)sc2/C=N/NC([S-])=Nc2ccccc2)c1	NRP1-CendR mod 47
O=C(N[C@H]1CC[C@H](CCNC(=O)c2ccccc2F)O[C@@H]1CO)c1cnccn1	none (no result: iPSC survival up, NRP1-CendR mod, ABCB6 inh MLPCN)
Cc1ccc(S(=O)(=O)Nc2ccc3c(c2)CC(=O)N([C@H](C)CO)C[C@H](C)[C@@H](CN(C)Cc2ccc(C(=O)O)cc2)O3)cc1	none (no result: iPSC survival up, ARNT TACC3 PPI, NRP1-CendR mod, ABCB6 inh MLPCN)
Cc1ccc(-c2csc3ncnc(SCC(N)=O)c23)cc1	GSIS activator 45 (no result: ARNT TACC3 PPI)
Cc1ccc(S(=O)(=O)Nc2ccc3c(c2)C(=O)N([C@@H](C)CO)C[C@H](C)[C@@H](CN(C)Cc2ccc(C(F)(F)F)cc2)OCCCC[C@H](C)O3)cc1	none (no result: iPSC survival up, NRP1-CendR mod, ABCB6 inh MLPCN)
COc1ccc(Cc2nnc(N/N=C/c3ccc(O)cc3O)[nH]c2=O)cc1OC	ARNT TACC3 PPI 62
CC(C)(C)c1cc[n+](-c2[nH]c(=O)sc2/C=N/N=C(\[O-])c2cccnc2)cc1	none
O=S(=O)(c1ccc(F)cc1)N1CCCCN2[C@@H](CO)[C@@H](c3ccc(-c4ccccc4)cc3)[C@@H]2C1	none (no result: iPSC survival up, NRP1-CendR mod, ABCB6 inh MLPCN)
CC(C)N=c1scc(-c2ccco2)n1/N=C/c1ccc(O)c(O)c1	none
O=C(CSc1nc2ccccc2c(=O)n1-c1ccc(F)cc1F)Nc1ccc2c(c1)CCC2	NRP1-CendR mod 22 (no result: ARNT TACC3 PPI)
CCOc1cc(/C=C/C(=O)Nc2ccc(C(=O)NCCN(CC)CC)cc2)ccc1OCC(C)C	GSIS activator 68
CCOCCCNC(=O)C(c1ccc(C)cc1)N(Cc1cccs1)C(=O)c1ccccc1O (centres undefined)	NRP1-CendR mod 29
C[C@@H]1CN([C@H](C)CO)C(=O)c2cccc(NC(=O)CCCCCC(=O)Nc3ccccc3N)c2O[C@H]1CN(C)Cc1ccc(C(F)(F)F)cc1	none (no result: iPSC survival up, ARNT TACC3 PPI, NRP1-CendR mod, ABCB6 inh MLPCN)
C[C@@H]1CN([C@H](C)CO)C(=O)c2cc(N(C)C)ccc2O[C@H]1CN(C)C	none (no result: iPSC survival up, NRP1-CendR mod, ABCB6 inh MLPCN)
Cc1noc(C)c1NC(=O)N(C)C[C@H]1Oc2ccc(NC(=O)NC3CCCCC3)cc2CC(=O)N([C@H](C)CO)C[C@H]1C	none (no result: iPSC survival up, NRP1-CendR mod, ABCB6 inh MLPCN)
CCCn1c(C)nnc1SCC(=O)NC1CCCCC1	none
Cc1ccc(NCc2nnc(SCC(=O)Nc3ncc(C)s3)n2Cc2ccco2)c(C)c1	GSIS activator 156
C[C@H](CO)N1C[C@H](C)[C@@H](CN(C)C(=O)C2CC2)OCc2ccccc2-c2ccccc2C1=O	none (no result: iPSC survival up, NRP1-CendR mod, ABCB6 inh MLPCN)
